In PubChem BioAssay (NCATS):
“And” between values parts separate entries of the source, which are not always exact repeats. Equal values may be shown once. Records with an inconclusive call do not appear. The source made the active and inactive calls. The call rests on the fitted dose curve; in most records, active means well fitted inhibition curve with a large enough effect; inconclusive means small, poorly fitted or top-dose-only effect; inactive means flat fitted curve, though single readings scatter.

Legend:
[1] = system: JCK; experiment: qHTS profiling for inhibitors of Plasmodium falciparum proliferation (AID 504749); further: potency means the concentration at half of the fitted maximal effect; conditions: P. falciparum in erythrocytes, SYBR Green DNA, 72 h; series mostly up to 28.7 µM
Summary of the method: (§1)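 Infected RBCs, 0.3% parasitemia/2.5% Hct final; cpd 72 h, 37 C, 5% CO2; lysis buffer with saponin/triton/SYBR Green I, o/n RT dark; FI 485/535; norm. to artemisinin (0.29 uM) and DMSO.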

[2] = system: N140; experiment: as above; conditions: P. falciparum in erythrocytes, SYBR Green DNA, 72 h; series mostly up to 28.7 µM
Summary of the method: as §1

[3] = system: P93_24; experiment: as above; conditions: P. falciparum in erythrocytes, SYBR Green DNA, 72 h; series mostly up to 28.7 µM
Summary of the method: as §1

[4] = system: P94_40; experiment: as above; conditions: P. falciparum in erythrocytes, SYBR Green DNA, 72 h; series mostly up to 28.7 µM
Summary of the method: as §1

[5] = system: PAD; experiment: as above; conditions: P. falciparum in erythrocytes, SYBR Green DNA, 72 h; series mostly up to 28.7 µM
Summary of the method: as §1

[6] = system: PC15; experiment: as above; conditions: P. falciparum in erythrocytes, SYBR Green DNA, 72 h; series mostly up to 28.7 µM
Summary of the method: as §1

[7] = system: PC26; experiment: as above; conditions: P. falciparum in erythrocytes, SYBR Green DNA, 72 h; series mostly up to 28.7 µM
Summary of the method: as §1

[8] = system: PC49; experiment: as above; conditions: P. falciparum in erythrocytes, SYBR Green DNA, 72 h; series mostly up to 28.7 µM
Summary of the method: as §1

[9] = system: SC27B; experiment: as above; conditions: P. falciparum in erythrocytes, SYBR Green DNA, 72 h; series mostly up to 28.7 µM
Summary of the method: as §1

[10] = system: TAB109; experiment: as above; conditions: P. falciparum in erythrocytes, SYBR Green DNA, 72 h; series mostly up to 28.7 µM
Summary of the method: as §1

[11] = system: TAB113; experiment: as above; conditions: P. falciparum in erythrocytes, SYBR Green DNA, 72 h; series mostly up to 28.7 µM
Summary of the method: as §1

[12] = system: TAB165; experiment: as above; conditions: P. falciparum in erythrocytes, SYBR Green DNA, 72 h; series mostly up to 28.7 µM
Summary of the method: as §1

[13] = system: HaCat; experiment: Cytotoxic Profiling of Annotated Libraries Using Quantitative High-Throughput Screening (AID 1296008); conditions: Five cell lines viability, CellTiter-Glo ATP luminescence, 48-72 h; max response: stronger effect = lower value; further: potency means the concentration at half of the fitted maximal effect; on max response: on the % scale 0 is the no-effect control and ±100 the full control effect
Summary of the method: (§2)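 Cytotoxicity was measured as CellTiter-Glo ATP luminescence, read after 10 min at room temperature. Compound treatment of the cells lasted 48 or 72 hr at 37 degrees Celsius in a qHTS format.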

[14] = system: KB-3-1; experiment: as above; conditions: Five cell lines viability, CellTiter-Glo ATP luminescence, 48-72 h; max response: stronger effect = lower value
Summary of the method: as §2

[15] = system: NIH3T3; experiment: as above; conditions: Five cell lines viability, CellTiter-Glo ATP luminescence, 48-72 h; max response: stronger effect = lower value
Summary of the method: as §2

[16] = system: HACAT; experiment: qHTS assay to identify novel small-molecules to repurpose for Merkel cell carcinoma treatment (AID 1296009); conditions: MCC and control cell lines, CellTiter-Glo viability, 72 h; at 44.8 µM (top of the series) unless noted
Summary of the method: (§3)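 72 hr, 37 degree celsius; NPC 8-pt / MIPE 11-pt dose response; compound pinned in DMSO; CellTiter-Glo, 10 min RT, luminescence; normalized to no-cell and DMSO controls.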

[17] = system: HEK293; experiment: Cytotoxic Profiling of Annotated Libraries Using Quantitative High-Throughput Screening (AID 1296008); conditions: Five cell lines viability, CellTiter-Glo ATP luminescence, 48-72 h; max response: stronger effect = lower value; further: potency means the concentration at half of the fitted maximal effect; on max response: on the % scale 0 is the no-effect control and ±100 the full control effect
Summary of the method: as §2

[18] = system: W2; experiment: qHTS profiling for inhibitors of Plasmodium falciparum proliferation (AID 504749); further: potency means the concentration at half of the fitted maximal effect; conditions: P. falciparum in erythrocytes, SYBR Green DNA, 72 h; series mostly up to 28.7 µM
Summary of the method: as §1

[19] = system: HEK293T; experiment: qHTS assay to identify novel small-molecules to repurpose for Merkel cell carcinoma treatment (AID 1296009); conditions: MCC and control cell lines, CellTiter-Glo viability, 72 h; at 44.8 µM (top of the series) unless noted
Summary of the method: as §3
Further: nearly all actives have a fitted effect of over 60% in size.

CCCCOc1ccc(C(=O)CCN2CCCCC2)cc1
inactive: Potency [1] | Potency [2] | Potency [3] | Potency [4] | Potency [5] | Potency [6] | Potency [7] | Potency [8] | Potency [9] | Potency [10] | Potency [11] | Potency [12] | outcome [13] | max response [14] 0.445% | max response [15] -2.83% | outcome [16]

COc1cc(/C=C/C(=O)O[C@H]2CC[C@]34C[C@]35CC[C@]3(C)[C@@H]([C@H](C)CCC=C(C)C)CC[C@@]3(C)[C@@H]5CC[C@H]4C2(C)C)ccc1O
inactive: max response [17] 2.65% | outcome [13] | max response [14] 0.76% and -6.22% | max response [15] 0.391% | outcome [16]

O=c1c(-c2ccccc2)c1-c1ccccc1
active: Potency [2] 11.2 µM | Potency [7] 12 µM | Potency [9] 11.2 µM | Potency [12] 10 µM | Potency [18] 15.1 µM | Potency [17] 23.7 µM

Oc1ccc(Cl)cc1Sc1cc(Cl)ccc1O
inactive: Potency [1] | Potency [2] | Potency [3] | Potency [4] | Potency [5] | Potency [6] | Potency [7] | Potency [8] | Potency [10] | max response [13] 2% | max response [15] -21.9%

CCCCCCCCCCCCCCCC[N+](C)(C)CCN(Cc1ccc(OC)cc1)c1ncccn1
inactive: Potency [1] | Potency [4] | Potency [5] | Potency [7] | Potency [8] | max response [14] -4.99%
active: Potency [17] 9.44 µM

CCN(CC)C(=O)/C(C#N)=C/c1cc(O)c(O)c([N+](=O)[O-])c1
inactive: Potency [1] | Potency [2] | Potency [3] | Potency [4] | Potency [5] | Potency [6] | Potency [7] | Potency [8] | Potency [9] | Potency [10] | Potency [11] | Potency [18] | max response [17] -12.8% | max response [13] -5.03% | max response [14] 3.63%

O=S1(=O)c2cccc3cccc(c23)N1CCCN1CCN(c2ccc(F)cc2)CC1
inactive: Potency [1] | Potency [2] | Potency [3] | Potency [5] | Potency [6] | Potency [8] | Potency [9] | Potency [10] | Potency [11] | Potency [12] | Potency [18] | max response [13] -0.344% | max response [14] -1.2% | max response [15] -13.9%

CN1CCCC(CC2c3ccccc3Sc3ccccc32)C1 (stereo not drawn)
inactive: max response [13] 2.06% | max response [14] 7.2%

CC(=O)OCC(=O)[C@@]12N=C(C)O[C@@H]1C[C@H]1[C@@H]3CCC4=CC(=O)C=C[C@]4(C)[C@H]3[C@@H](O)C[C@@]12C
inactive: outcome [17] | outcome [13] | max response [14] 7.15% | max response [15] -1.08% | outcome [16] | outcome [19]

OC[C@H]1O[C@@H](n2cnc3c(=S)nc[nH]c32)[C@H](O)[C@@H]1O
active: Potency [17] 4.73 µM | Potency [13] 2.99 µM | Potency [15] 1.88 µM

Clc1ccc2c(c1)CCc1cccnc1C2=C1CCNCC1
active: Potency [7] 13.5 µM | Potency [18] 3.38 µM
inactive: Potency [1] | Potency [9] | max response [13] -1.5% | max response [14] -7.06%

CCN(CC)CCOC(=O)C(c1ccccc1)C1CCCCC1 (stereo not drawn)
inactive: Potency [1] | Potency [2] | Potency [4] | Potency [8] | Potency [9] | Potency [10] | Potency [12] | outcome [13] | max response [14] -2.77% | outcome [16]
active: Potency [18] 7.57 µM

NC(=NCCCCCCN=C(N)/N=C(\N)Nc1ccc(Cl)cc1)/N=C(\N)Nc1ccc(Cl)cc1
active: Potency [1] 3.98 µM | Potency [2] 0.004 µM | Potency [3] 1 µM | Potency [4] 3.55 µM | Potency [5] 3.16 µM | Potency [6] 2 µM | Potency [7] 3.79 µM | Potency [8] 3.16 µM | Potency [9] 0.891 µM | Potency [10] 3.98 µM | Potency [11] 2 µM | Potency [12] 0.794 µM | Potency [18] 0.849 µM | Potency [17] 7.5 µM and 7.31 µM | Potency [14] 8.2 µM

COc1cc(N)c(Cl)cc1C(=O)NC1CCN(CCCOc2ccc(F)cc2)CC1OC (stereo not drawn)
inactive: max response [13] -1.88% | max response [14] 6.35%

NC(=O)C(=O)N/N=C/c1ccc([N+](=O)[O-])o1
inactive: Potency [1] | Potency [2] | Potency [3] | Potency [4] | Potency [5] | Potency [6] | Potency [8] | Potency [9] | Potency [10] | Potency [11] | Potency [12] | outcome [13] | max response [14] 30.2% | outcome [16]

COc1c(C)c2c(c(O)c1C/C=C(\C)CCC(=O)O)C(=O)OC2
inactive: Potency [6] | Potency [8]
active: Potency [2] 3.16 µM | Potency [3] 2.82 µM | Potency [4] 3.16 µM | Potency [5] 3.16 µM | Potency [9] 2.24 µM | Potency [10] 2.82 µM | Potency [11] 3.98 µM | Potency [12] 1.58 µM | Potency [18] 2.56 µM | Potency [17] 0.944 µM | Potency [15] 1.68 µM

CNCC[C@@H](Oc1ccccc1C)c1ccccc1
inactive: max response [13] 1.42% | max response [14] -7.4%

CC(C)(C)CC(C)(C)c1ccc(OCCOCC[N+](C)(C)Cc2ccccc2)cc1
active: Potency [1] 6.31 µM | Potency [2] 3.98 µM | Potency [3] 6.31 µM | Potency [4] 5.01 µM | Potency [5] 8.91 µM | Potency [6] 5.01 µM | Potency [7] 4.26 µM | Potency [8] 6.31 µM | Potency [9] 5.62 µM | Potency [10] 5.62 µM | Potency [11] 3.55 µM | Potency [12] 3.16 µM | Potency [18] 1.2 µM | Potency [17] 6.68 µM and 8.2 µM
inactive: max response [15] -27.5%
